HT1080-NT tox: kills 2HG-producing HT-1080-NT fibrosarcoma cells; HT-1080-NT fibrosarcoma viability, CellTiter-Glo ATP luminescence, 48 h; Potency, µM (top dose mostly 46.1 µM), for inactives: at the highest dose activity, negative = less viability, most hits filed as cytotoxic; hit rate 1.6% among 360,000;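 also: NT is the 2HG producing partner of a matched IDH1 knockdown line; 0% = DMSO-treated cells and -100% = media-only wells without cells; nearly all actives have a fitted effect of over 55% in size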
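A 48-hour cytotoxicity screen used HT-1080-NT cells plated 2 hours before compound delivery. ATP-based CellTiter-Glo luminescence measured viability, normalized to DMSO and no-cell controls.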
MCF10A rereplic: inducers of DNA re-replication in MCF 10A breast cells | MCF 10A DNA re-replication, Hoechst nuclear intensity, 48 h | hit rate 2.9% among 350,000 | Potency, µM (top dose mostly 46.1 µM), inactives show top-dose activity, positive = re-replication, usual class: activators; also: % of control where 0% means no effect; nearly all actives have a fitted effect of over 50% in size
KB-3-1 tox: kills parental KB-3-1 adenocarcinoma cells | KB-3-1 viability, CellTiter-Glo ATP luminescence, 72 h | Potency, µM (highest dose often 46.1 µM), usual class: cytotoxic | hit rate 1.4% among 400,000 | AID 1347075; also: % is scaled to controls: 0 for no effect and ±100 for the full control effect; nearly all actives have a fitted effect of over 60% in size
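KB-3-1 parental drug-naive adenocarcinoma cells in DMEM/10% FBS, incubated 72 h at 37 C with pin-transferred compounds across a concentration series. Viability by CellTiter-Glo luminescence; concentration-response curves fitted after normalization.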
HT1080 IDH1KD tx: HT-1080 IDH1 knockdown cell toxicity (counter line). hit rate 2% among 360,000. AID 686971. Potency, µM (highest dose often 46.1 µM), inactives show top-dose activity, negative = toxicity, hits mostly cytotoxic. HT-1080 IDH1 knockdown viability, ATP luminescence, 48 h;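 also: 0% = DMSO wells and -100% = cell-free medium wells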
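CellTiter-Glo luminescence after 48 h compound exposure at 37 degrees C of IDH1-knockdown HT-1080 cells in 5% FBS RPMI. %Activity scaled between DMSO wells and cell-free media wells, with curves fitted and assigned curve classes.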
SW480 rerep: induces DNA re-replication in SW480 colon adenocarcinoma cells; SW480 DNA re-replication, Hoechst DNA content imaging, 48 h; Potency, µM (series often up to 46.1 µM), for the others: at the top dose re-replication activation, most hits filed as activators; hit rate 1.8% among 340,000; also: % of control where 0% means no effect; nearly all actives have a fitted effect of over 55% in size
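250 cells/well; 23 nL cpd via pin tool; 48 hr, 37 C, 5% CO2; Hoechst 40 min; imager read of total nuclear intensity, ex 405/em 500-530 nm.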
KB-V1 MDR tox: KB-V1 MDR subline cytotoxicity; KB-V1 MDR cells viability, CellTiter-Glo, 72 h; Potency, µM (titrated, usually from 46.1 µM), hits mostly cytotoxic; hit rate 3.4% among 400,000; also: % is scaled to controls: 0 for no effect and ±100 for the full control effect; nearly all actives have a fitted effect of over 60% in size
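Following 72 h at 37 degrees C with compound, KB-V1 cell viability was read by CellTiter-Glo luminescence, medium being phenol-red-free DMEM plus 10% FBS; concentration-response parameters came from normalized, curve-fitted qHTS data.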
The depositor's hits bear a star; i = inactive; ? = inconclusive; . = not tested or not shown; [ ] = another dose, or the depositor's remark. The list is not random: actives were taken first. Their share in the collection is about 7.9%. Calls follow the shape of the dose curve; as a rule, active = well fitted curve in the direction sought with a large enough effect; inconclusive = small, poorly fitted or top-dose-only effect, or another doubt; inactive = no such curve, though single readings can be large; an effect the other way counts as inactive or inconclusive. Potency is read from the fitted curve at half-maximal effect.

SMILES	HT1080-NT tox	MCF10A rereplic	KB-3-1 tox	HT1080 IDH1KD tx	SW480 rerep	KB-V1 MDR tox
CCN1CCN(c2ncc(C(=O)Nc3ccccc3C(=O)OC)c3ccccc23)CC1	20.6µM*	?	?	?	?	?
Cc1ccc(SCc2noc(C(=O)NCC3CCCO3)c2C(=O)O)cc1C (stereo not given)	7.6%	9.4%	i	10.1%	-5.0%	i
Cc1c(C(=O)O)oc2ccc(S(=O)(=O)NC3CCCCCCC3)cc12	-4.4%	10.2%	i	11.1%	-0.1%	i
Cc1ccc(S(=O)(=O)Nc2ccc(Nc3nccn4c(-c5cccc(OC(F)(F)F)c5)cnc34)cc2)cc1	18.4µM*	.	?	?	.	?
CCCCCOc1ccc(CSC(=N)N)cc1[N+](=O)[O-]	20.6µM*	?	?	16.4µM*	?	18.4µM*
COCCOc1cnn(-c2cc(Oc3ccc(C)cc3)ncn2)c(=O)c1Cl	3.5%	?	i	7.8%	0.7%	i
CCc1n[nH]c(=S)n1N=C1CCC(C)CC1 (stereo not given)	6.3%	-7.1%	i	2.0%	-60.8%	i
C=C(C)CNC(=S)NNC(=O)CCn1c2ccccc2c2ccccc21	2.3%	?	?	-0.7%	?	18.4µM*
CC(C)c1ccc(-n2c(-c3ccccc3)c[n+]3c2CCc2ccccc2-3)cc1	8.2µM*	?	2.59µM*	7.31µM*	-0.2%	i
COc1ccc(-c2csc(NC(=O)c3ccc(S(=O)(=O)N4CCc5ccccc5C4)cc3)n2)cc1	-22.3%	?	?	?	-0.9%	i
COc1cc(Br)cc(C=Nc2cccc(C(F)(F)F)c2)c1O	-15.8%	20.6µM*	?	?	-0.7%	i
COc1ccccc1OCCCCN1CCN(c2ccccc2OC)CC1	-15.2%	10.7%	i	-11.0%	2.8%	i
CC1CCCCC1NS(=O)(=O)c1ccc(S(=O)(=O)N2CCN(CCC#N)CC2)cc1 (stereo not given)	-17.3%	0.3%	i	-8.5%	-2.0%	i
N#CC1=C(N)Oc2cc(N)ccc2C1c1cc(Br)cs1 (stereo not given)	2.06µM*	?	8.2µM*	2.91µM*	16.4µM*	?
Cc1ccccc1/C=C\c1nc2ccccc2c(=O)[nH]1	16.4µM*	?	?	16.4µM*	?	?
NC(N)=Nc1nc(-c2ccccc2)c2ccccc2n1	-28.6%	4.9%	?	18.4µM*	-21.5%	i
Cc1nnc(C)n1/N=C/c1cc2ccccc2nc1Cl	-11.0%	?	i	-5.9%	14.7%	i
N#C/C(=C(/O)c1cccs1)c1nc2ccccc2[nH]1	-2.0%	18.4µM*	i	1.1%	16.4µM*	?
Cc1cc(C)n(-c2ccc(C(=O)Nc3sccc3C(N)=O)cc2)n1	-22.5%	?	?	?	-4.7%	29.1µM*
COc1cccc(-c2cc(C(=O)Nc3cnn(Cc4ccc(Cl)cc4Cl)c3)no2)c1	.	.	i	.	.	i
C=C1C=C(C(F)F)n2ncc(C(=O)NCc3ccc(Cl)cc3Cl)c2N1	.	.	i	.	.	i
O=C1c2ccccc2CN1CCNS(=O)(=O)c1ccc2ccccc2c1	9.3%	-0.8%	i	2.2%	-5.3%	i
C=C1NN(C)C(=O)N1c1ccc(OC)cc1	.	.	i	.	.	i
c1ccc2c(c1)OCC(c1csc3ncnc(N4CCCC4)c13)O2 (stereo not given)	-22.3%	-0.8%	?	-18.0%	1.8%	13µM*
COC(=O)c1ccc(NC(=O)CSC2=Nc3ccccc3C3CC=NN23)cc1 (stereo not given)	-7.4%	-0.8%	i	-3.5%	-4.9%	16.4µM*
SMILES	HT1080-NT tox	MCF10A rereplic	KB-3-1 tox	HT1080 IDH1KD tx	SW480 rerep	KB-V1 MDR tox
Cn1c(CS(=O)Cc2c(Cl)cccc2Cl)nnc1SCc1ccc(Cl)cc1 (stereo not given)	-0.6%	19.1%	i	?	-2.9%	5.17µM*
CC(C)(C)c1ccc(OCC(=O)NNC(=S)NC(=O)c2ccccc2[N+](=O)[O-])c(Br)c1	?	20.6µM*	?	18.4µM*	?	?
CCOc1ccc2nc(/N=C/c3c(C)[nH]n(-c4ccccc4)c3=O)sc2c1	0.5%	-29.1%	?	-1.1%	2.91µM*	?
O=C(Nc1ccc2nc(-c3ccccn3)c(-c3ccccn3)nc2c1)N1CCCC1	.	.	i	.	.	i
CC(C)OC(=O)CSc1nnc(Cc2ccccc2)n1Cc1ccco1	1.8%[9.24 µM]	?	i	4.8%	-0.6%	i
CCCNC(=O)c1cc2c(c(-c3cccc(-c4ccccc4F)c3)n1)[C@@H](CCO)N(C(=O)CC1CC1)C2	?	.	?	?	.	23.1µM*
CCN(CC)CCNC(=O)c1c(C)n(-c2ccccc2)c2cc(Br)c(OC)cc12	?	?	?	16.4µM*	23.6%	i
O=C(CCc1ccc(S(=O)(=O)NCCc2ccccc2)cc1)Nc1ccc2c(c1)OCCO2	0.7%	?	i	-1.8%	?	20.6µM*
Clc1cccc(N2CCN(c3nc4ccccc4n4cnnc34)CC2)c1	.	.	i	.	.	i
CCN(Cc1ccccc1)C(=O)Cn1c(=O)n(-c2ccc(F)c(Cl)c2)c(=O)c2sc3ccccc3c21	.	.	i	.	.	?
CCc1nn(C(C)C(=O)N2CCN(Cc3ccccc3)CC2)c(=O)c2cc3occc3n12 (stereo not given)	4.8%	-4.3%	i	5.0%	0.7%	i
COc1ccc(-c2csc(NC(=O)CCCc3nc4ccccc4c(=O)[nH]3)n2)cc1OC	1.5%	15.4%	i	-0.7%	-5.7%	i
Clc1ccc(CN2CCN(c3ncnc4scc(-c5cccs5)c34)CC2)cc1	-19.4%	?	?	-29.2%	-2.5%	13µM*
O=C(Nc1ccc(OC(F)F)cc1)c1cc(S(=O)(=O)N2CCOCC2)ccc1N1CCCC1	-8.5%	-3.3%	i	0.6%	-2.4%	9.2µM*
COc1ccc(CCCc2nnc(SCC(=O)Nc3ccc(C)cc3)o2)cc1	.	.	i	.	.	i
COC(=O)C1(C(=O)OC)CCCCN(S(=O)(=O)c2ccc(C)cc2)CCC1	-2.1%	.	?	-13.6%	.	?
Cc1ccc2nc(-c3ccc(C#N)cc3)c(Cc3cccc(Cl)c3)n2c1	?	.	i	25.9µM*	.	i
CCn1c(CCNC(=O)c2cccs2)nnc1SCC(=O)Nc1ccc(Cl)cc1	-5.7%	1.5%	i	-27.7%	-1.3%	?
COc1cccc(C(=O)N(Cc2ccccc2)Cc2cc3cc4c(cc3[nH]c2=O)OCCO4)c1	?	25.1%	i	?	-0.9%	i
COc1ccccc1Nc1nnc(C)c(=O)[nH]1	-1.7%	-3.2%	i	-2.6%	-0.5%	i
COc1cc(/C=N/O)c(Br)cc1OCC(=O)Nc1ccccc1C	11.4%	-51.9%	i	12.6%	?	8.2µM*

Screening results (PubChem)
